# Screens from PubChem BioAssay.
# G9a inh: blocks human histone lysine methyltransferase G9a. G9a H3K9 monomethylation, AlphaScreen, 2 h. Potency, µM (top dose mostly 102 µM), inactives show at the highest dose activity, negative = inhibition, most hits filed as inhibitors. 8.8% of 350,000 active. AID 504332; note: % is set by controls: 0 for no effect and ±100 for the full control effect; nearly all actives have a fitted effect of over 75% in size
# Target sequence (Q96KQ7 913-1193 limits assumed): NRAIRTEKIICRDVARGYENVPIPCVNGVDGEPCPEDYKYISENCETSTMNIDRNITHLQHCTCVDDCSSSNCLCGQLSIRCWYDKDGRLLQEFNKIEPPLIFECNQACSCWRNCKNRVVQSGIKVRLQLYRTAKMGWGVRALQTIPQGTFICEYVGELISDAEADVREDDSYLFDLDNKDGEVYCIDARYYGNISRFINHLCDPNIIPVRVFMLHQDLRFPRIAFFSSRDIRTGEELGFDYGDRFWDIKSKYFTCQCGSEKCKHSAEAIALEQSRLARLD
#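 Chemiluminescent proximity detection of H3K9 monomethylation, read after 10 min bead incubation in the dark. Reaction: 20 nM G9a, 500 nM biotin-H3K9 peptide, 20 uM SAM cofactor, 2 h, room temperature, following 15 min enzyme-compound preincubation.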
# HP1b binding inh: blocks HP1-beta chromodomain binding to methylated histone tails. P83916. AlphaScreen HP1-beta / biotin-H3K9me3 peptide binding. Potency, µM (top dose mostly 114 µM), without a hit: at the top dose activity change, negative = inhibition, hits mostly inhibitors. 0.56% of 390,000 active. AID 540317; note: nearly all actives have a fitted effect of over 70% in size
# Target sequence (P83916 whole entry, looked up): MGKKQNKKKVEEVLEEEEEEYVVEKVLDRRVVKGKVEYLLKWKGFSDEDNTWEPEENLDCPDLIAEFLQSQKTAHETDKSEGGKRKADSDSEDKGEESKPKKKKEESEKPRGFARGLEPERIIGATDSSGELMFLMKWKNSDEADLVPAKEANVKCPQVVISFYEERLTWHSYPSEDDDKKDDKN
#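 HP1-beta protein (50 nM final) preincubated 30 min at room temperature with biotinylated H3(1-18)K9me3 peptide (50 nM) in PBS pH 7.4, 0.01% Tween-20, then compound added for 30 min. AlphaScreen streptavidin donor/nickel chelate acceptor beads (10 ug/mL final), 30 min dark, luminescence read.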
# BAZ2B inh: inhibitors of human BAZ2B bromodomain; AlphaScreen BAZ2B-H3K14Ac peptide displacement; Potency, µM (highest dose often 114 µM), for inactives: at the top dose activity change, negative = inhibition, hits mostly inhibitors; 4.4% of 360,000 active; note: % is set by controls: 0 for no effect and ±100 for the full control effect; nearly all actives have a fitted effect of over 60% in size
#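 BAZ2B (50 nM) with biotin-H3(5-23)K14Ac peptide (50 nM) in PBS pH 7.4, 0.01% Tween-20, preformed 30 min, then compound 30 min at room temperature; top concentration 110uM. AlphaScreen streptavidin donor/nickel chelate acceptor beads (10 ug/mL final), 20 min dark, signal read.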
# Sfp inh: blocks B. subtilis Sfp PPTase activity; Q9F4F7; Biochemical Sfp PPTase activity, qHTS; 3.5% of 310,000 active; AID 1490; Potency, µM, without a hit: largest response in the series, negative = inhibition, most hits filed as inhibitors;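 note: the enzyme is Sfp with the accession as filed and its product quenches rhodamine fluorescence; 0% = enzyme reaction without inhibitor and -100% = no enzyme wells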
#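 Reaction rates are the 30-min fluorescence difference (ex 525, em 598 nm) in wells containing 15 nM Sfp, 5 uM rhodamine-CoA and 12.5 uM BHQ-2-YbbR at pH 7.6 with 10 mM MgCl2.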
# L3MBTL1 block: L3MBTL1 (human) inhibition; Q9Y468; AlphaScreen L3MBTL1–H3K9me1 peptide binding; Potency, µM (doses to about 57.1 µM), without a hit: at the highest dose activity, negative = inhibition, hits mostly inhibitors; 0.66% of 230,000 active; note: % is set by controls: 0 for no effect and ±100 for the full control effect; nearly all actives have a fitted effect of over 60% in size
#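 L3MBTL1 (50 nM) pre-complexed 30 min with biotinylated H3(1-15)K9me1 peptide (75 nM), then compounds added for 30 min at room temperature; AlphaScreen streptavidin donor/nickel chelate acceptor beads (10 ug/mL final) read after 30 min dark incubation.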
# JMJD2A Tudor: blocks the human JMJD2A Tudor domain | 4.4% of 390,000 active | O75164 | AlphaScreen JMJD2A-Tudor / H3K4me3 peptide binding | Potency, µM (titrated, usually from 114 µM), for the others: at the top dose activity change, negative = inhibition, hits mostly inhibitors | AID 504339; note: % is set by controls: 0 for no effect and ±100 for the full control effect; nearly all actives have a fitted effect of over 50% in size
# * hit, by the source's call; ? = inconclusive; . = no result given; ! = repeats disagree; [ ] = dose if it differs, or a comment. Only some compounds are listed: those with a hit (about 12% of all), similar ones and a draw of the others. Calls come from the whole dose curve; as a rule, active = well fitted curve in the direction sought with a large enough effect; inconclusive = small, poorly fitted or top-dose-only effect, or another doubt; inactive = no such curve, though single readings can be large; an effect the other way counts as inactive or inconclusive. Potency is the fitted concentration of half-maximal effect.
SMILES,G9a inh,HP1b binding inh,BAZ2B inh,Sfp inh,L3MBTL1 block,JMJD2A Tudor
O=C1C=C(N2CCN(c3ccccn3)CC2)C(=O)c2c(O)ccc(O)c21,.,?,.,.,.,32µM*
CCOCCSc1c(C)cnc2c1c(=O)n(C)c(=O)n2C,13µM*,13%,-3%,.,.,-15%
CCOC(=O)Cn1c(=O)cnc2ccccc21,27%[12.7 µM],17%,-2%,3%,.,-2%
O=[N+]([O-])c1ccccc1CNc1ccc(F)c(Cl)c1,?,-29%,50µM*,-16%,-2%,?
CN1CCc2c(C#N)c(N3CCCCC3)nc(NCc3ccccc3)c2C1,40µM*,-17%,?,?,-18%,?
O=C(C1=C(O)C(=O)N(CCN2CCOCC2)C1c1cccc(Br)c1)c1cc2ccccc2o1 (stereo unspecified),0%[0.0925 µM],2%[57 µM],-26%,11%,.,-28%
CCN(CC)CCNC(=O)Cn1ncc2c([nH]c3ccccc32)c1=O,5%[59 µM],10%,-1%,.,.,8%
Cc1ccc(/C=N/NC(=O)c2nnn(-c3nonc3N)c2CNc2ccccc2)cc1,-9%,-7%,-32%,16%,.,22µM*
CC1CCCC(C)N1C(=O)CNCc1ccc2c(c1)OCO2 (stereo unspecified),50µM*,1%,?,-11%,-3%,50µM*
Cc1cc(C)c(NC(=S)NC(CO)(CO)CO)c(C)c1,10µM*,16%,2%,-6%,.,89µM*
C=CC(C1=CC(=O)C(OC)=CC1=O)c1ccccc1 (stereo unspecified),?,.,.,-94%,.,.
COc1cccc([C@H]2Oc3ccc(OC)cc3/C(=N\O[C@@H]3O[C@H](COC(C)=O)[C@H](OC(C)=O)[C@H](OC(C)=O)[C@H]3OC(C)=O)[C@@H]2O)c1,.,.,.,17%,.,.
CC(=O)Nc1nonc1-c1nc2ccccc2n1Cc1ccccc1Br,7%[59 µM],32%,-5%,.,.,0%
Cc1cccc(C)c1NC(=O)CC12CCCN1CCC2,2%[12.7 µM],.,.,23%,.,.
CCOc1ccc(S(=O)(=O)NCCc2sc3nc(-c4ccc(F)cc4)nn3c2C)cc1,5%[59 µM],36%,-1%,.,.,-4%
COc1ccc(N2CCCn3c2nc2c3c(=O)n(CCCc3ccccc3)c(=O)n2C)cc1,10µM*,.,?,3%,-2%,.
CCCCCCS(=O)[C@H]1CS(=O)(=O)C[C@@H]1S(=O)CCCCCC (stereo partly specified),8.9µM*,45%,-4%,-2%,-15%,-7%
CC(=O)c1ccc(NC(=O)C2=CC(c3ccc(C)cc3)=NS(=O)(=O)N2C)cc1,14µM*,-13%,?,.,.,?
Cc1nn(-c2ccccc2)c(OC(=O)c2ccc(Br)cc2)c1S(=O)(=O)c1ccccc1,?,36%,?,.,.,-36%
COc1cc(CNCCSc2nnnn2C)ccc1OCc1ccccc1C,9%[59 µM],16%,-26%,.,.,-14%
CC1CC(=O)NC(=O)N1Cc1ccccc1 (stereo unspecified),.,7%[57 µM],.,.,.,3%
Cc1cc(C)c(S(=O)(=O)NCCc2sc3nc(-c4ccc(F)cc4)nn3c2C)c(C)c1,5%[59 µM],26%,-2%,.,.,-13%
